This note sets out measurements from PubChem BioAssay (EPA / NIEHS).

Activity calls are given as the source filed them. How the source made its calls: active means hit-call score of the fitted dose curve at least 0.9, where 1 is the maximum; inactive means score below 0.9.

A short description of assay [1]: ATG_CRE_CIS: Attagene CIS-FACTORIAL HepG2 Assay for human cAMP Responsive Element (CRE) binding protein 3 (AID 2282926). To be noted: HepG2 CRE cis-reporter, Attagene multiplexed mRNA; actives raise or lower the signal. The method, boiled down:
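Human liver HepG2, transient MRTU transfection, 24 h compound exposure. Total RNA → oligo(dT) RT → PCR → 6-FAM primer extension → HpaI cut → CE. Activity called both directions vs DMSO.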

The target of assay [2] is CCAAT/enhancer-binding protein beta (Homo sapiens) (UniProt P17676). Briefly: ATG_C_EBP_CIS: Attagene CIS-FACTORIAL HepG2 Assay for human CCAAT/Enhancer Binding Protein (C/EBP) beta (AID 2282927). To be noted: HepG2 Attagene cis-factorial transcription factor reporter; actives raise or lower the signal. The method, boiled down:
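Transiently transfected HepG2 (MRTU library, endogenous TF-driven promoters); 24 h dosing; total RNA → oligo(dT) RT → PCR → 6-FAM primer extension → HpaI digest → CE; fit bidirectionally vs DMSO.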

Assay [3] is described as follows: ATG_CMV_CIS: Attagene CIS-FACTORIAL HepG2 Assay for human CMV (Internal Marker) (AID 2282928).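 Further: endpoint acts as a background internal control marker rather than a target.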 To be noted: HepG2 CMV promoter reporter, transcription factor profiling; actives raise or lower the signal. The gist of the method: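 After transient transfection of HepG2 with reporter transcription units driven by cis-regulatory promoters, cells receive test chemical for 24 h. Labeled reporter amplicons, digested with HpaI, are sized and quantified by capillary electrophoresis against DMSO.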

Assay [4] is described as follows: ATG_DR4_LXR_CIS: Attagene CIS-FACTORIAL HepG2 Assay for human Liver X Receptor (LXR), DR4 submotif (AID 2282929). Conditions: HepG2 Attagene DR4 cis-reporter, mRNA transcription; actives raise or lower the signal. The method, boiled down: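 The endpoint is DR4-element-driven reporter transcripts after 24 h chemical exposure of transfected HepG2 cells. These were measured via RT-PCR and capillary electrophoresis, and gain or loss of signal was fitted relative to DMSO controls.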

The target in assay [5] is Aryl hydrocarbon receptor (Homo sapiens) (UniProt P35869). The assay can be described thus: ATG_Ahr_CIS: Attagene CIS-FACTORIAL HepG2 Assay for human Aryl Hydrocarbon Receptor (Ahr) (AID 2282930). To be noted: HepG2 AhR cis-factorial reporter transcription; actives raise or lower the signal. The method, boiled down: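 Read-out: reporter mRNA quantified by RT-PCR with fluorescent primer extension and capillary electrophoresis. Human HepG2 liver cells carried transfected cis-promoter reporter units and were exposed to chemical for 24 h; gain or loss fitted relative to DMSO.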
Chain of Aryl hydrocarbon receptor (Homo sapiens) (P35869 whole entry, looked up): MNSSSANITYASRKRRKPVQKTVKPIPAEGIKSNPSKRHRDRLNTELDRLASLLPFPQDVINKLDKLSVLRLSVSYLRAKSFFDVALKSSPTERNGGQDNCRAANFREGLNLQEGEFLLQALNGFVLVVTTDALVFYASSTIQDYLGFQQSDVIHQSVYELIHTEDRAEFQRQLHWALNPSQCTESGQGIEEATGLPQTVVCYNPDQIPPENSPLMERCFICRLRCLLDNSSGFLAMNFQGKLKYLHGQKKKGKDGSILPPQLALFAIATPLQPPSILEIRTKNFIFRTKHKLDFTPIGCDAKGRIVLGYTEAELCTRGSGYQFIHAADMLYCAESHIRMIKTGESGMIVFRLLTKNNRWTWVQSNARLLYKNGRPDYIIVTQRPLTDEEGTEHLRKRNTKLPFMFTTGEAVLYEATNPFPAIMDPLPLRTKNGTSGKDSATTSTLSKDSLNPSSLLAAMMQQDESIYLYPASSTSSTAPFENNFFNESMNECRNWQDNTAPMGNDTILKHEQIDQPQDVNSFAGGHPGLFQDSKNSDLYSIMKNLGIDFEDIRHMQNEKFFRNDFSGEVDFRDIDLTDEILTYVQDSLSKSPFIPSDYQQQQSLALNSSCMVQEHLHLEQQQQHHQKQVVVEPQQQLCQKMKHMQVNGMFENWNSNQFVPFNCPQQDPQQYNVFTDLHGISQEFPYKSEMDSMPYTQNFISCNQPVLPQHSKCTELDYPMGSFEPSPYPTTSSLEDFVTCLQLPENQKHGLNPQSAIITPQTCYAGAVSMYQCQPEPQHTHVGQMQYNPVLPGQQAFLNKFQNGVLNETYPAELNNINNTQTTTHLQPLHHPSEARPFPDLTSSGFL

Assay [6] in a line: ATG_AP_2_CIS: Attagene CIS-FACTORIAL HepG2 Assay for human Activator Protein 2 (AP-2) (AID 2282932). To be noted: HepG2 AP-2 cis-reporter, Attagene transcription factor profiling; actives raise or lower the signal. The gist of the method: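 Multiplexed mRNA reporter assay in HepG2: cis-regulated units report endogenous factor activity after 24 h treatment. Fluorescence from capillary electrophoresis of RT-PCR products gives the signal, with DMSO as baseline.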

A short description of assay [7]: ATG_BRE_CIS: Attagene CIS-FACTORIAL HepG2 Assay for human Bone Morphogenetic Protein (BMP) Response Element (BRE) (AID 2282933). Conditions: HepG2 BMP response element reporter, Attagene transcription factor profiling; actives raise or lower the signal. The gist of the method: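 Read-out: reporter mRNA induction quantified by RT-PCR and capillary electrophoresis after 24 h chemical exposure of transfected HepG2 cells. Endogenous factor activity on the BMP response element; gain or loss fitted against DMSO baseline.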

The target of assay [8] is Transcription factor E2F1 (Homo sapiens) (UniProt Q01094). The assay can be described thus: ATG_E2F_CIS: Attagene CIS-FACTORIAL HepG2 Assay for human E2F Transcription Factor 1 (AID 2282935). Conditions: HepG2 Attagene cis-reporter, E2F reporter RNA transcripts; actives raise or lower the signal. The gist of the method: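 Measures reporter transcript levels via RT-PCR with capillary electrophoresis detection in HepG2 cells harboring cis-regulated reporter units; 24 h post-dose; bidirectional curve fitting with DMSO as baseline.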
Chain of Transcription factor E2F1 (Homo sapiens) (Q01094 whole entry, looked up): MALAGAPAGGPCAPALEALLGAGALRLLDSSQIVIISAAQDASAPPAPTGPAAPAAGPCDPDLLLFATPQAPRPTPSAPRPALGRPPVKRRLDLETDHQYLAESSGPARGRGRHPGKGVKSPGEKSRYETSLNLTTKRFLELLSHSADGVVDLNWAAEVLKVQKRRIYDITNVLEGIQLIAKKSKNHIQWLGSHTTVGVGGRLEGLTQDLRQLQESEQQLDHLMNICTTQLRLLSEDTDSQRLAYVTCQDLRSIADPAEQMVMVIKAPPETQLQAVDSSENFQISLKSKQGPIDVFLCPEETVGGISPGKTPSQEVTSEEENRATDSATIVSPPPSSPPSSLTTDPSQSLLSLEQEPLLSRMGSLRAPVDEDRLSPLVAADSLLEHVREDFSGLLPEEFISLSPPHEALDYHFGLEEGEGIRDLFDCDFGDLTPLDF

The nature of assay [9]: ATG_E_Box_CIS: Attagene CIS-FACTORIAL HepG2 Assay for human Enhancer Box (E-box) (AID 2282936). Conditions: HepG2 E-box cis-reporter transcription, actives raise or lower the signal. The gist of the method: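 First, HepG2 cells receive multiple cis-regulated reporter constructs by transient transfection. Next, chemicals are applied for 24 h. Finally, reporter mRNA is quantified via RT-PCR and capillary electrophoresis, with DMSO as baseline.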

A short description of assay [10]: ATG_M_61_CIS: Attagene CIS-FACTORIAL HepG2 Assay for M61 Transcription Factor (Internal Marker) (AID 2282937). Conditions: HepG2 Attagene CIS-FACTORIAL M61 internal marker reporter; actives raise or lower the signal. The gist of the method:
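Readout is reporter mRNA by RT-PCR, fluorescent primer extension and capillary electrophoresis, with gain or loss fitted relative to DMSO. Transfected HepG2 cells carrying endogenous-TF-driven cis reporters were exposed to chemicals for 24 hours.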

Assay [11] is described as follows: ATG_EGR_CIS: Attagene CIS-FACTORIAL HepG2 Assay for human Early Growth Response 1 (EGR1) (AID 2282938). Conditions: HepG2 Attagene CIS-FACTORIAL EGR reporter mRNA; actives raise or lower the signal. The gist of the method: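 After 24 h compound exposure, RNA from reporter-transfected HepG2 cells was reverse-transcribed, PCR-amplified, fluorescently labelled and resolved by capillary electrophoresis. EGR1 reporter transcript changes, up or down, were fitted against DMSO, reflecting endogenous transcription-factor activity.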

Assay [12] in a line: ATG_M_19_CIS: Attagene CIS-FACTORIAL HepG2 Assay for M19 Transcription Factor (Internal Marker) (AID 2282939). To be noted: HepG2 Attagene CIS-FACTORIAL M19 internal marker reporter; actives raise or lower the signal. The gist of the method:
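Readout: fluorescent reporter-transcript fragments by capillary electrophoresis after RT-PCR. Human HepG2 liver cells carried transfected MRTU constructs reporting endogenous transcription-factor activity; exposure 24 h. Gain or loss of signal fitted relative to DMSO.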

Assay [13] is described as follows: ATG_Ets_CIS: Attagene CIS-FACTORIAL HepG2 Assay for human Erythroblast Transformation Specific (ETS) (AID 2282941). To be noted: HepG2 ETS cis-reporter transcription, actives raise or lower the signal. The gist of the method:
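Human HepG2 hepatoma cells were transiently transfected with promoter-driven reporter constructs and treated for 24 hours. Reporter transcripts were quantified by RT-PCR with fluorescent primer extension; bidirectional curve fitting used DMSO as reference.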

The target in assay [14] is Hepatocyte nuclear factor 3-beta (Homo sapiens) (UniProt Q9Y261). Briefly: ATG_FoxA2_CIS: Attagene CIS-FACTORIAL HepG2 Assay for human Forkhead box A2 (FOXA2) (AID 2282942). To be noted: HepG2 cis-reporter transcription factor activity, 24 h; actives raise or lower the signal. The method, boiled down: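 Endogenous transcription factor activity is captured via cis-element-driven reporter transcripts in transfected HepG2. Total RNA taken at 24 h post-dosing; labelled RT-PCR products resolved by capillary electrophoresis. Gain or loss fitted versus DMSO.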
Chain of Hepatocyte nuclear factor 3-beta (Homo sapiens) (Q9Y261 whole entry, looked up): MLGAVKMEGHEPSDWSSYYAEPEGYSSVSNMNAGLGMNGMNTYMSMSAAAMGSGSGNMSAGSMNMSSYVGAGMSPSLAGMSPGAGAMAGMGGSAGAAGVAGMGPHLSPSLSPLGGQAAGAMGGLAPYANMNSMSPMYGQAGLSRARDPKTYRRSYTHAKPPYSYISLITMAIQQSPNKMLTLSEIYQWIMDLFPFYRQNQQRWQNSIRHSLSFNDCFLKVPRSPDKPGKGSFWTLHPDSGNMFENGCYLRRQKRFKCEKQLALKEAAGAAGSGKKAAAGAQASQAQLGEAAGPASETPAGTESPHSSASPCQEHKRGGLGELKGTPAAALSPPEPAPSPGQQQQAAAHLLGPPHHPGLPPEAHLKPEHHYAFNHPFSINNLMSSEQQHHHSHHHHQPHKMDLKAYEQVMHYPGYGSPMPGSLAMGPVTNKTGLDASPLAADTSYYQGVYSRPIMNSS

A short description of assay [15]: ATG_FoxO_CIS: Attagene CIS-FACTORIAL HepG2 Assay for human Forkhead box O (FoxO) (AID 2282943). To be noted: HepG2 Attagene cis-reporter, FoxO element, mRNA; actives raise or lower the signal. The method, boiled down:
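Read-out: fluorescence of 6-FAM-labelled reporter cDNA fragments resolved by capillary electrophoresis. Transiently transfected HepG2 cells were dosed for 24 h; activity fitted in both directions relative to DMSO controls.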

The nature of assay [16]: ATG_GATA_CIS: Attagene CIS-FACTORIAL HepG2 Assay for human GATA Binding Protein (AID 2282944). To be noted: HepG2 GATA cis-element reporter, Attagene multiplex mRNA; actives raise or lower the signal. The gist of the method: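 Read-out: fluorescent reporter mRNA fragments resolved by capillary electrophoresis after RT-PCR. Human liver HepG2 cells carried transiently transfected cis-regulated reporter constructs; chemicals incubated 24 h; gain or loss of signal fitted relative to DMSO.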

A short description of assay [17]: ATG_GLI_CIS: Attagene CIS-FACTORIAL HepG2 Assay for human Zinc Finger Protein GLI1 (AID 2282945). To be noted: HepG2, Attagene cis-factorial reporter mRNA, GLI element; actives raise or lower the signal. The method, boiled down:
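Transiently transfected HepG2 cells report endogenous transcription factor activity via cis-element-driven reporter units. After 24 h compound exposure, reporter mRNA was measured by RT-PCR with capillary electrophoresis; bidirectional fitting against DMSO baseline.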

Assay [18] in a line: ATG_AP_1_CIS: Attagene CIS-FACTORIAL HepG2 Assay for human Activator Protein 1 (AP-1) (AID 2282931). To be noted: HepG2 Attagene cis-factorial AP-1 reporter mRNA; actives raise or lower the signal. The gist of the method: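 Readout is reporter transcript level from endogenous transcription factor activity, quantified by RT-PCR with fluorescent primer extension and capillary electrophoresis. Transiently transfected HepG2 cells, 24 h exposure. Curves fitted both directions versus DMSO.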

Assay [19] addresses Retinoic acid receptor alpha (Homo sapiens) (UniProt P10276). The assay can be described thus: ATG_DR5_RAR_CIS: Attagene CIS-FACTORIAL HepG2 Assay for human Retinoic Acid Receptor Alpha (RARE), DR5 submotif (AID 2282934). To be noted: HepG2 Attagene cis-factorial RARE DR5 reporter, mRNA; actives raise or lower the signal. The method, boiled down:
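Read-out: DR5-driven reporter transcript measured by RT-PCR, 6-FAM primer extension, HpaI digest and capillary electrophoresis. Human HepG2 liver cells carry transiently transfected cis-element reporter constructs; dosing lasts 24 h. Gain or loss of signal fitted against DMSO baseline.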

Assay [20] can be described thus: ATG_ERE_CIS: Attagene CIS-FACTORIAL HepG2 Assay for Estrogen Response Element (ERE) (AID 2282940). Conditions: HepG2 ERE cis-reporter, Attagene RNA transcript; actives raise or lower the signal. The gist of the method:
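Readout: reporter mRNA induction by RT-PCR, FAM-labelled primer extension, HpaI digestion and capillary electrophoresis, 24 h after dosing transfected HepG2 cells. Endogenous transcription factors act on cis-element-regulated reporters. Gain or loss fitted against DMSO.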

Chain of CCAAT/enhancer-binding protein beta (Homo sapiens) (P17676 whole entry, looked up): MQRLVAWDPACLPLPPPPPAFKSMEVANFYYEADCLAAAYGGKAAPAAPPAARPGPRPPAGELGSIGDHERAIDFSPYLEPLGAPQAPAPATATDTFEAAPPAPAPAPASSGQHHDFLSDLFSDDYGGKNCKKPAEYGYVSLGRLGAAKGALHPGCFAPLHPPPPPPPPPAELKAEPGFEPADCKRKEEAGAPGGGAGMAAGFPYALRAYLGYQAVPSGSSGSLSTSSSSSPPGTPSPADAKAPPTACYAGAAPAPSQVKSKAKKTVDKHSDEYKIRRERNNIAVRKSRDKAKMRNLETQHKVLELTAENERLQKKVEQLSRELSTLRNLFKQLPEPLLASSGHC
Chain of Retinoic acid receptor alpha (Homo sapiens) (P10276 whole entry, looked up): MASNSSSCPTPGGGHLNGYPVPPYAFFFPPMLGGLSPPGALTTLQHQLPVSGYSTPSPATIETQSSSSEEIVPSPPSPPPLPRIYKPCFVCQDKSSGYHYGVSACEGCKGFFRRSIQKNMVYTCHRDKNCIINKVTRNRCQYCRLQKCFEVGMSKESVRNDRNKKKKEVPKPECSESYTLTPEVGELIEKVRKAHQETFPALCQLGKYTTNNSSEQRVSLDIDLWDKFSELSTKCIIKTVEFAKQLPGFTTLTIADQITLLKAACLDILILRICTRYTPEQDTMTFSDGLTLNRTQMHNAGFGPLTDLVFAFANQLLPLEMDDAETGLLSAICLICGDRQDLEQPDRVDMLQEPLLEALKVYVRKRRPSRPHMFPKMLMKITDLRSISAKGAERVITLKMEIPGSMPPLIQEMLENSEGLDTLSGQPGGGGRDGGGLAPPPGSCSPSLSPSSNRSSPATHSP

In the case of `O=C(O)c1ccc(C(=O)O)cc1`, the outcome in [1], in [2], in [3], in [4], in assay [5] and in [6] was inactive. For the same compound, the compound was called inactive in assay [7], in [8], in assay [9], in [10], in [11] and in assay [12]. Moreover, the call in assay [13], in assay [14], in assay [15], in [16] and in [17] was inactive.
In the case of `CCC(C)CCCC(C)(C)O` (stereo not given), the outcome in assay [1], in assay [2], in [3], in [4], in assay [5] and in assay [18] was inactive. Besides, the compound was called inactive in assay [6], in assay [19], in assay [8], in assay [9], in assay [10] and in assay [11]. Also, the result in assay [12], in assay [13], in [14], in [15], in assay [16] and in assay [17] was inactive.
For orientation: AC50 means the midpoint of the concentration-response curve, whichever way the signal moves. For the compound `O=P(c1ccccc1)(c1ccccc1)c1ccccc1`, the compound was classed as inactive in [1], in [2], in [3], in assay [5], in assay [6] and in assay [7]. Further, the compound was classed as inactive in assay [8], in assay [9], in [10], in assay [11], in assay [12] and in assay [20]. In addition, the compound was classed as inactive in assay [13], in assay [14], in [15], in [16] and in assay [17]. Also, the AC50 in assay [4] is 58.6 µM (active).
As for `Cc1ccc(Nc2ccc(O)c3c2C(=O)c2ccccc2C3=O)cc1`, the result in [1], in assay [2], in assay [3], in [4], in [5] and in [18] was inactive. For the same compound, the outcome in assay [6], in assay [8], in [10], in [11], in assay [20] and in assay [13] was inactive. Moreover, the call in assay [15], in assay [16] and in assay [17] was inactive.
For the compound `O=C(O)CCCCCCCCCCC(=O)O`, the outcome in [1], in assay [2], in assay [3], in assay [4], in assay [5] and in assay [18] was inactive. Further, the outcome in assay [6], in assay [8], in assay [10], in [11], in assay [12] and in assay [20] was inactive. Moreover, the call in [13], in assay [15], in [16] and in assay [17] was inactive.
Consider `COc1c(Cl)c(Cl)c(Cl)c(Cl)c1Cl`, for which the result in assay [1], in assay [2], in assay [4], in [5], in [18] and in assay [6] was inactive. For the same compound, the outcome in assay [8], in [9], in assay [10], in assay [11], in assay [12] and in assay [13] was inactive. The compound was classed as inactive in assay [14], in assay [15], in assay [16] and in assay [17]. The AC50 in assay [3] is 27.7 µM (active).
For the compound `CC(CCO)CCc1ccccc1` (stereo not given), the outcome in assay [1], in assay [2], in assay [3], in assay [4], in assay [5] and in assay [18] was inactive. Further, the result in [6], in assay [8], in [9], in assay [10], in assay [11] and in [12] was inactive. The compound was called inactive in assay [13], in [14], in [15], in assay [16] and in assay [17].
Turning to `O=C(OCc1ccccc1)C(=O)OCc1ccccc1`, the compound was called inactive in assay [1], in assay [2], in assay [3], in assay [4], in assay [5] and in assay [18]. The outcome in [6], in assay [8], in [9], in assay [10], in assay [11] and in assay [12] was inactive. Moreover, the result in assay [20], in assay [14], in assay [15], in assay [16] and in assay [17] was inactive.
